We go through 21 compounds from PubChem BioAssay (EPA / NIEHS).

Records with an inconclusive call do not appear. Activity calls are given as the source filed them. How the source made its calls, unless noted: active means hit-call score of the fitted dose curve at least 0.9, where 1 is the maximum; inconclusive means response in the unintended direction; inactive means score below 0.9.

Broadly, the AC50 is the midpoint of the concentration-response curve, whichever way the signal moves.

Ratio of Nucleoli Translocation and Cytoplasm, AR (gene 367), sequence (P10275 whole entry, looked up): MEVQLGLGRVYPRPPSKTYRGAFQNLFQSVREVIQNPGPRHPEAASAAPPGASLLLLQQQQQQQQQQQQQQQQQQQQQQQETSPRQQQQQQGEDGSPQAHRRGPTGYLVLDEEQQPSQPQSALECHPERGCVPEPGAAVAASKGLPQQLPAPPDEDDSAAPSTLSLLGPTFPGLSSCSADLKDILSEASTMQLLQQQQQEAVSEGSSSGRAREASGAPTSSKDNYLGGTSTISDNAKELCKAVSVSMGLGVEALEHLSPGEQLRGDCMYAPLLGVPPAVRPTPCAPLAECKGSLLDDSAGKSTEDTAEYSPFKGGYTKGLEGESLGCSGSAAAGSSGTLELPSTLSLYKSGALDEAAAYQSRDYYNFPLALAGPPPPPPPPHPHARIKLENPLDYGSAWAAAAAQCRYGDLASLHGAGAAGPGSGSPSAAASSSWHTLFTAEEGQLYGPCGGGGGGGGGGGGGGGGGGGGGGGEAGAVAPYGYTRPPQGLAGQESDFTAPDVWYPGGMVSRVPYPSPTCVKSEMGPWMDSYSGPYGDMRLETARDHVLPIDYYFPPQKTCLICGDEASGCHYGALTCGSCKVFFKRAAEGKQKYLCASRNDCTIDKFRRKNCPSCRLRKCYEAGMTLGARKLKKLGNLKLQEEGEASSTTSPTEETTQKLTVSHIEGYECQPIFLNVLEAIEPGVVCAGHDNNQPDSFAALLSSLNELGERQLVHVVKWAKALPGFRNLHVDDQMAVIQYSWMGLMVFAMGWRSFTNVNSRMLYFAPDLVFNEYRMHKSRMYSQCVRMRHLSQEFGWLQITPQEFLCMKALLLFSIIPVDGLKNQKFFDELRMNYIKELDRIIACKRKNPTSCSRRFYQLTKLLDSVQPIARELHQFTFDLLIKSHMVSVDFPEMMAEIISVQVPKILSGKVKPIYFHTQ
Nucleoli Translocation, AR (gene 367), sequence (P10275 whole entry, looked up): as above

The subject of one assay is DIO1 (gene 1733). The experiment in a line: CCTE_GLTED_hDIO1: CCTE's human Deiodinase 1 (DIO1) Inhibition Assay, Great Lakes Toxicology and Ecology Division (GLTED) Lab (AID 2283987).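 Further: isolated human DIO1 enzyme in a cell-free setup rather than cells; enzyme activity read as free iodide liberated from substrate via Sandell-Kolthoff colorimetry.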 A digest of the protocol: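 Cell-free human DIO1 enzyme incubated 3 h with test chemical; iodide freed from substrate then measured by Sandell-Kolthoff absorbance. Run in triplicate; loss of signal relative to DMSO taken as inhibition.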
Turning to `CC/C=C\C/C=C\C/C=C\CCCCCCCC(=O)O`, the AC50 is 20.6 µM (active).
As for `CCCCCCCC/C=C\CCCCCCCC(=O)O`, the AC50 was 74 µM (active).
For the compound `CCCCC/C=C\C/C=C\CCCCCCCC(=O)OC`, the AC50 was 21 µM (active).

A further assay concerns the target Nucleoli Translocation, AR (gene 367) (UniProt P10275). Description: UPITT_HCI_U2OS_AR_TIF2_Nucleoli_Antagonist: University of Pittsburgh U2OS Androgen Receptor-Transcriptional Intermediary Factor 2 (AR-TIF2) Antagonism High Content Imaging Assay for Nucleoli Translocation (AID 2283997). The essentials: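 Antagonism is read as loss of nucleolar AR-RFP signal relative to DHT, imaged in U2OS cells also carrying GFP-TIF2. Compounds screened at 20 uM final, 0.2% DMSO; primary actives retested in triplicate.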
With `CC(C)(Oc1ccc(C2CC2(Cl)Cl)cc1)C(=O)O` (stereo not drawn), the compound was classed as inactive.
`CC(CC=O)CCCC(C)(C)O` (stereo not drawn): the compound was called inactive.
`CCCc1ccc(OC)cc1`: the result was inactive.
As to `CC(C)c1ccc2c(C(C)C)cc(C(C)C)c(S(=O)(=O)O)c2c1`, the compound was classed as inactive.
For `O=c1cc(-c2ccccc2)oc2ccccc12`, the half-maximal activity concentration (AC50) is 21.9 µM (active).
Turning to `CC(C)c1ccc2cc(C(C)C)ccc2c1`, the call was inactive.
On the same count and under the same terms, next, `CC(C)=CCC[C@H](C)CCO`: “inactive”.
In the case of `CCCCC/C=C\CCC=O`, the outcome was inactive.

For the next assay the target is unchanged. Description: UPITT_HCI_U2OS_AR_TIF2_Nucleoli_Agonist: University of Pittsburgh U2OS Androgen Receptor-Transcriptional Intermediary Factor 2 (AR-TIF2) Agonism High Content Imaging Assay for Nucleoli Translocation (AID 2283998). A digest of the protocol:
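U2OS cells expressing RFP-tagged human AR and GFP-tagged TIF2; red fluorescence in nucleoli quantified by high-content imaging. Primary screen at 20 uM final (0.2% DMSO); concentration-response 0.195–50 uM (0.5% DMSO), fitted upward versus DMSO.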
On to `CC(C)(Oc1ccc(C2CC2(Cl)Cl)cc1)C(=O)O` (stereo not drawn), for which the compound was called inactive.
Same read-out and setting: next, `CC(CC=O)CCCC(C)(C)O` (stereo not drawn): “inactive”; `O=c1cc(-c2ccccc2)oc2ccccc12`: “inactive”.
On the same count and under the same terms, next, `CC(C)=CCC[C@H](C)CCO`: “inactive”; `CCCCC/C=C\CCC=O`: “inactive”.

Another assay has as its target Ratio of Nucleoli Translocation and Cytoplasm, AR (gene 367) (UniProt P10275). Description: UPITT_HCI_U2OS_AR_TIF2_Nucleoli_Cytoplasm_Ratio_Antagonist: University of Pittsburgh U2OS Androgen Receptor-Transcriptional Intermediary Factor 2 (AR-TIF2) Antagonism High Content Imaging Assay for Ratio of Nucleoli Translocation and Cytoplasm (AID 2283999).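 Further: antagonists lower the DHT-driven ratio of nucleolar to cytoplasmic red signal.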 A digest of the protocol: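 This antagonist-mode endpoint tracks AR-RFP localisation, the nucleolus-to-cytoplasm intensity ratio, in TIF2-GFP-coexpressing U2OS cells. DMSO stays at or below 0.5%; testing spans 20 uM single-dose and 0.195–50 uM series, with DHT setting the activity baseline.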
Turning to `CC(C)(Oc1ccc(C2CC2(Cl)Cl)cc1)C(=O)O` (stereo not drawn), the outcome was inactive.
As for `CC(CC=O)CCCC(C)(C)O` (stereo not drawn), the result was inactive.
Consider `CCCc1ccc(OC)cc1`, for which the result was inactive.
`O=c1cc(-c2ccccc2)oc2ccccc12`: the half-maximal activity concentration (AC50) was 10.5 µM (active).
`CC(C)c1ccc2cc(C(C)C)ccc2c1`: the outcome was inactive.
As for `CC(C)=CCC[C@H](C)CCO`, the outcome was inactive.

The target is the same in another assay. The experiment in a line: UPITT_HCI_U2OS_AR_TIF2_Nucleoli_Cytoplasm_Ratio_Agonist: University of Pittsburgh U2OS Androgen Receptor-Transcriptional Intermediary Factor 2 (AR-TIF2) Agonism High Content Imaging Assay for Ratio of Nucleoli Translocation and Cytoplasm (AID 2284000).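 Further: hits raise the red nucleolar to cytoplasm ratio above vehicle.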 A digest of the protocol: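 Compounds tested at 20 uM final in primary screen (0.2% DMSO) and 0.195-50 uM final in dose-response (0.5% DMSO). Imaging of human U2OS cells bearing RFP-AR and GFP-TIF2; endpoint is nucleoli/cytoplasm red signal ratio, positive direction relative to DMSO.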
Turning to `CC(C)(Oc1ccc(C2CC2(Cl)Cl)cc1)C(=O)O` (stereo not drawn), the outcome was inactive.
Still for that read-out and setting: next, `CC(CC=O)CCCC(C)(C)O` (stereo not drawn): “inactive”; `CC(C)c1ccc2c(C(C)C)cc(C(C)C)c(S(=O)(=O)O)c2c1`: “inactive”; `CC(C)c1ccc2cc(C(C)C)ccc2c1`: “inactive”.
The same measure, in the same setting: for `CC(C)=CCC[C@H](C)CCO` the value was “inactive”.
The same measure, in the same setting: next, `CCCCC/C=C\CCC=O`: “inactive”.

Test system in a further assay: not listed separately
Description: CCTE_Shafer_MEA_acute_spike_number: CCTE's Neural Acute Assay for Total Number of Spikes, Shafer Lab (AID 2284008; active means hit-call score of the fitted dose curve at least 0.9, where 1 is the maximum; inactive means score below 0.9;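 on AC50: curve fitted for decrease in spike count so AC50 reflects inhibitors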). A digest of the protocol:
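Rat primary cortical neurons on 48-well MEA plates, DIV 13 or 15, at 37 C. 40 min baseline then 40 min with compound (0.03-40 uM); spikes detected at 8x rms noise, expressed as percent change from baseline.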
With `CCCCC(CC)COC(=O)c1ccccc1O` (stereo not drawn), the result was inactive.
Consider `O=C1CCCN1CCO`, for which the compound was called inactive.
Consider `Nc1ncn([C@@H]2O[C@H](CO)[C@@H](O)[C@H]2O)c(=O)n1`, for which the AC50 is 7.65 nM (active).
Regarding `O=C(c1ccc(O)cc1)c1ccc(O)cc1O`, the result was inactive.
Consider `CCO[Si](C)(OCC)OCC`, for which the call was inactive.
In the case of `Nc1ccc(N)c(Cl)c1`, the compound was called inactive.
With `C=C[Si](OC(C)=O)(OC(C)=O)OC(C)=O`, the compound was classed as inactive.
With `CN1C(=O)N(C)C(O)C1O` (stereo not drawn), the compound was called inactive.
With `CCCCC(CC)COCC1CO1` (stereo not drawn), the result was inactive.
In the case of `CO[Si](OC)(OC)c1ccccc1`, the outcome was inactive.
